Results filed as inconclusive are left out. Calls of active or inactive are those of the source. The calls were made as follows, unless noted: active = hit-call score of the fitted dose curve at least 0.9, where 1 is the maximum; inconclusive = response in the unintended direction; inactive = score below 0.9.

A short description of assay [1]: Tanguay_ZF_120hpf_EYE_legacy: (Legacy) Oregon State University Tanguay Lab 120 Hour Post-fertilization zebrafish Assay for Eye Malformation (AID 2283636).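 Also: binary presence or absence of eye malformation scored by brightfield in 120 hpf larvae.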 The essentials:
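Binary brightfield scoring of eye defects at 120 hpf after static exposure from 6 hpf of single pronase-dechorionated wild-type embryos (28C, 0.64% DMSO). Non-mortality endpoints omitted where embryos died; fit vs DMSO.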

Assay [2] in a line: Tanguay_ZF_120hpf_SNOU_legacy: (Legacy) Oregon State University Tanguay Lab 120 Hour Post-fertilization zebrafish Assay for Snout Malformation (AID 2283637). The essentials: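 Binary snout-malformation call at 120 hpf in wild-type 5D embryos, chorion removed by pronase, under static exposure from 6 hpf at 28C (0.64% DMSO). Embryos dying by 24 or 120 hpf excluded.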
Assay [3] can be described thus: Tanguay_ZF_120hpf_JAW_legacy: (Legacy) Oregon State University Tanguay Lab 120 Hour Post-fertilization zebrafish Assay for Jaw Malformation (AID 2283638).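 As to AC50: active means more embryos with jaw malformation than DMSO controls.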 The method, boiled down:
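Wild-type 5D embryos, chorion removed at 4 hpf, dosed singly from 6 hpf; 28C static, sealed, foil-covered, to 120 hpf. Endpoint: jaw defect yes/no (brightfield); mortality excludes scoring.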

Assay [4] can be described thus: Tanguay_ZF_120hpf_OTIC_legacy: (Legacy) Oregon State University Tanguay Lab 120 Hour Post-fertilization zebrafish Assay for Otic Vesicle Malformation (AID 2283639). The method, boiled down:
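Binary scoring of otic vesicle defects at 120 hpf in zebrafish (Tropical 5D) held under static exposure at 28C, sealed and shaded, with final DMSO 0.64%. Embryos dying by 24 or 120 hpf excluded; fitted positively against DMSO.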

Assay [5] is described as follows: Tanguay_ZF_120hpf_BRAI_legacy: (Legacy) Oregon State University Tanguay Lab 120 Hour Post-fertilization zebrafish Assay for Brain Malformation (AID 2283641). The essentials:
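Static exposure of staged wild-type embryos until 120 hpf, kept at 28C with light excluded and final DMSO of 0.64% (vol/vol). Presence or absence of brain malformation was noted under brightfield; mortality precluded scoring.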

Assay [6] can be described thus: Tanguay_ZF_120hpf_SOMI_legacy: (Legacy) Oregon State University Tanguay Lab 120 Hour Post-fertilization zebrafish Assay for Somite Malformation (AID 2283647). The method, boiled down: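 Somitogenesis defects are recorded as binary calls in whole larvae at 120 hpf after continuous static chemical exposure starting at 6 hpf in dechorionated 5D embryos. DMSO serves as negative control and baseline.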

A short description of assay [7]: Tanguay_ZF_120hpf_PFIN_legacy: (Legacy) Oregon State University Tanguay Lab 120 Hour Post-fertilization zebrafish Assay for Pectoral Fin Malformation (AID 2283648).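 Also: each larva judged yes or no for fin defect by brightfield with dead larvae skipped.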 The method, boiled down: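 Pectoral fin malformation was recorded as a binary endpoint at 120 hpf in wild-type Tropical 5D larvae, which had been dechorionated and exposed statically from 6 hpf at 28C in 0.64% DMSO. Dead embryos were excluded.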

Assay [8] is described as follows: Tanguay_ZF_120hpf_CFIN_legacy: (Legacy) Oregon State University Tanguay Lab 120 Hour Post-fertilization zebrafish Assay for Caudal Fin Malformation (AID 2283649). The method, boiled down:
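Single dechorionated 5D wild-type embryos are dosed at 6 hpf (final DMSO 0.64%) and held statically at 28C. Caudal fin malformation is recorded as present or absent at 120 hpf under brightfield, excluding dead embryos.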

The nature of assay [9]: Tanguay_ZF_120hpf_PIG_legacy: (Legacy) Oregon State University Tanguay Lab 120 Hour Post-fertilization zebrafish Assay for Pigmentation Malformation (AID 2283650). The essentials:
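Pigment malformation recorded as a binary call at 120 hpf in zebrafish (Tropical 5D) exposed singly from 6 hpf after pronase dechorionation. Static, sealed, 28C exposure, 0.64% DMSO; mortality excludes scoring; positive-direction fit against DMSO.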

Assay [10] in a line: Tanguay_ZF_120hpf_CIRC_legacy: (Legacy) Oregon State University Tanguay Lab 120 Hour Post-fertilization zebrafish Assay for Circulatory Malformation (AID 2283651). The essentials:
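Binary circulatory malformation call at 120 hpf by brightfield imaging of zebrafish larvae; chorion removed at 4 hpf, static exposure from 6 hpf in sealed dark plates at 28C, final DMSO 0.64%; non-mortality endpoints skipped if embryo died.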

Read-out in assay [11]: kallikrein-3 (KLK3), KLK3 (gene 354)
As to the kind of experiment: LTEA_HepaRG_KLK3: Life Technologies and Expression Analysis (LTEA) Assay for kallikrein-3 (KLK3) using HepaRG (AID 2283652; active = hit-call score of the fitted dose curve at least 0.9, where 1 is the maximum; inactive = score below 0.9). The note with it: mRNA level, 48 h; actives raise or lower the signal. The essentials: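 KLK3 transcript levels were measured by TaqMan qRT-PCR with normalisation to three housekeeping genes. HepaRG cultures received chemicals for 48 h at up to 100 uM (half-log, 8 points, 0.5% DMSO vehicle), fitted in both directions against DMSO.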

The nature of assay [12]: Tanguay_ZF_120hpf_SWIM_legacy: (Legacy) Oregon State University Tanguay Lab 120 Hour Post-fertilization zebrafish Assay for Swim Bladder Malformation (AID 2283654).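 Also: swim bladder malformation in each larva scored yes or no under brightfield.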 The method, boiled down: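 Scoring is binary for swim bladder defects at 120 hpf, by brightfield inspection of zebrafish larvae. Embryos were exposed singly from 6 hpf after pronase dechorionation, at 28C with 0.64% DMSO; mortality excluded scoring.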

The nature of assay [13]: Tanguay_ZF_120hpf_TRUN_legacy: (Legacy) Oregon State University Tanguay Lab 120 Hour Post-fertilization zebrafish Assay for Truncated Body (AID 2283655). The essentials: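 Single dechorionated zebrafish embryos received test chemical from 6 hpf in 0.64% DMSO, kept at 28C. At 120 hpf, brightfield inspection noted any truncated body.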
Assay [14] in a line: Tanguay_ZF_120hpf_NC_legacy: (Legacy) Oregon State University Tanguay Lab 120 Hour Post-fertilization zebrafish Assay for Notochord and Tail Malformation (AID 2283656). The essentials: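 Binary scoring of notochord distortion by brightfield microscopy; embryos dying were not scored. Wild-type Tropical 5D embryos, chorion removed, exposed singly and statically from 6 to 120 hpf, 28C, sealed, 0.64% DMSO.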

Read-out in assay [15]: solute carrier (SLC10A1), SLC10A1 (gene 6554)
As to the kind of experiment: LTEA_HepaRG_SLC10A1: Life Technologies and Expression Analysis (LTEA) Assay for solute carrier (SLC10A1) using HepaRG (AID 2283657; active = hit-call score of the fitted dose curve at least 0.9, where 1 is the maximum; inactive = score below 0.9). The following applies: mRNA level, 48 h; actives raise or lower the signal. The method, boiled down: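 SLC10A1 transcript measured by TaqMan qRT-PCR, housekeeping-normalised, after 48 h chemical treatment of human HepaRG cells. Eight concentrations (half-log, max 100 uM, 0.5% DMSO vehicle) in duplicate; fitted bidirectionally against DMSO baseline.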

Read-out in assay [16]: matrix metalloproteinase-1 (MMP1), MMP1 (gene 4312)
Description: LTEA_HepaRG_MMP1: Life Technologies and Expression Analysis (LTEA) Assay for matrix metalloproteinase-1 (MMP1) using HepaRG (AID 2283658; active = hit-call score of the fitted dose curve at least 0.9, where 1 is the maximum; inactive = score below 0.9). The note with it: mRNA level, 48 h; actives raise or lower the signal. The method, boiled down: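 In this screen, human liver HepaRG cultures receive each chemical in duplicate for 48 h (top 100 uM, 0.5% DMSO). MMP1 expression is then quantified by TaqMan qRT-PCR with ACTB/GAPDH/POLR2A normalization.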

Assay [17] can be described thus: Tanguay_ZF_120hpf_PE_legacy: (Legacy) Oregon State University Tanguay Lab 120 Hour Post-fertilization zebrafish Assay for Pericardial Edema (AID 2283640).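 As to AC50: potency for increased incidence of pericardial edema versus DMSO baseline.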 The essentials:
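Zebrafish larvae are exposed from early development to 120 hpf at 28C, with 0.64% DMSO final. Each surviving larva receives a yes/no pericardial edema call by brightfield imaging, analysed relative to the DMSO baseline.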

Assay [18] relates to Thyroperoxidase (TPO), gene 54314. As to the kind of experiment: CCTE_Simmons_AUR_rTPO: CCTE's Amplex UltraRed Assay for Thyroperoxidase (TPO) Inhibition, Simmons Lab (AID 2283662).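 As to AC50: potency for loss of signal meaning inhibition of peroxidase activity.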 The method, boiled down: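 Cell-free peroxidase activity assay using rat thyroid gland microsomes with excess H2O2 (300 uM) and 25 uM Amplex UltraRed. Compounds tested from 5 nM to 87.5 uM; fluorescence measured after 30 min at 37C, analysed relative to DMSO baseline.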

The nature of assay [19]: Tanguay_ZF_120hpf_TR_legacy: (Legacy) Oregon State University Tanguay Lab 120 Hour Post-fertilization zebrafish Assay for Touch Response (AID 2283667). The essentials: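 Binary touch-response endpoint in larvae at 120 hpf after static waterborne exposure from embryo stage (28°C, 0.64% DMSO vehicle, 5 uM trimethyltin chloride as positive control); embryos dead at 24 or 120 hpf excluded; fitted as gain versus DMSO.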

The nature of assay [20]: CCTE_Simmons_CellTiterGLO_HEK293T: Viability Assessment in CCTE's Assays for Thyroperoxidase (TPO) Inhibition, Simmons Lab (AID 2283665).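 As to AC50: cells exposed to compound for 24 h before readout; actives reduce ATP signal below DMSO vehicle meaning cytotoxicity.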 The method, boiled down: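 Luciferase-coupled ATP content after 24 h exposure gives viability; 8-point series from 5 nM to 87.5 uM final in 0.5% DMSO. Human HEK293T cells, 1% FBS medium, three biological replicates, dichlone positive control.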
In general terms: Cellular ATP, detected with luciferase, serves as a proxy for viable cell number.

In the case of `CC(C)COC(=O)c1ccccc1C(=O)OCC(C)C`, the AC50 (as a rule, the midpoint of the concentration-response curve, whichever way the signal moves) was 30.5 µM (active) in assay [1]; 44.1 µM (active) in [2]; 29.7 µM (active) in assay [3]; 50.6 µM (active) in [6]; 45.5 µM (active) in assay [7]. The compound was classed as inactive in assay [4], in assay [5], in assay [8], in assay [9], in assay [10] and in assay [11]. Besides, the compound was classed as inactive in assay [12], in assay [13], in assay [14], in [15] and in assay [16].

On to `CN(C)c1ccccc1`, for which the result in [1], in assay [2], in assay [3], in [4], in assay [17] and in assay [5] was inactive. Also, the result in [6], in assay [7], in assay [8], in assay [9], in [10] and in [12] was inactive. The compound was classed as inactive in assay [13], in assay [14] and in assay [19]. For the same compound, in [18], the AC50 is 22.7 µM (active).

Consider `COC(=O)c1ccccc1N`, for which the result in assay [1], in assay [2], in assay [3], in [4], in assay [17] and in assay [5] was inactive. Besides, the compound was called inactive in [6], in assay [8], in assay [12], in assay [13], in assay [14] and in assay [18]. The compound was called inactive in assay [20].

`c1ccc2c(c1)oc1ccccc12`: the compound was classed as inactive in assay [1], in assay [2], in assay [3], in assay [4], in [17] and in assay [6]. Also, the compound was called inactive in assay [7], in assay [8], in assay [9], in assay [13], in assay [14] and in [19].

Take `CC(C)(OOC(C)(C)c1ccccc1)c1ccccc1`: the call in assay [1], in assay [2], in assay [3], in assay [4], in [5] and in assay [6] was inactive. For the same compound, the compound was classed as inactive in assay [7], in [8], in assay [9], in [10], in assay [12] and in [13]. In addition, the outcome in assay [14] was inactive.

In the case of `Nc1ccc([N+](=O)[O-])cc1`, the compound was classed as inactive in assay [1], in assay [2], in [3], in assay [4], in [17] and in [5]. Moreover, the outcome in assay [6], in [7], in assay [8], in assay [9], in assay [10] and in assay [12] was inactive. The call in assay [13], in assay [14] and in assay [19] was inactive.

`CO[C@@H]1[C@H](OC(=O)NC(=O)CCl)CC[C@]2(CO2)[C@H]1[C@@]1(C)O[C@@H]1CC=C(C)C`: the compound was called inactive in [1], in assay [4], in [5], in assay [6], in assay [7] and in assay [8]. Further, the call in assay [10], in assay [12], in assay [13], in assay [14], in assay [16] and in assay [18] was inactive. Further, in assay [20], the compound was classed as inactive. In addition, the AC50 in [2] was 0.239 µM (active); in assay [3] it was 0.0405 µM (active); in assay [17], 0.0102 µM (active); in [15], 0.389 µM (active).

In the case of `COP(=S)(OC)SCN1C(=O)c2ccccc2C1=O`, the call in [1], in [2], in assay [3], in assay [4], in [17] and in assay [5] was inactive. Moreover, the compound was called inactive in assay [6], in assay [7], in [8], in [9], in [13] and in [14]. For the same compound, the AC50 in assay [18] was 12.9 µM (active); in assay [20], 43.8 µM (active).

In the case of `CCCCCCCCCCCCCN1CC(C)OC(C)C1` (stereo not given), the compound was called inactive in [1], in assay [2], in assay [3], in assay [4], in assay [17] and in assay [5]. Further, the compound was classed as inactive in assay [6], in assay [7], in assay [8], in [9], in assay [10] and in [12]. Besides, the compound was called inactive in assay [13] and in [19].

(Values after PubChem BioAssay (EPA / NIEHS).)
